Source: PubChem (National Center for Advancing Translational Sciences (NCATS))
This is a sample that favours compounds with a hit; in the whole collection about 9.2% have one here.
ALDH1A1 inh – ALDH1A1 (human) enzyme inhibition; 7.3% of 220,000 active; P00352; Purified ALDH1A1, NADH fluorescence, propionaldehyde substrate; Potency, µM (series often up to 75.3 µM), for inactives: at the highest dose activity, negative = inhibition, usual class: inhibitors;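 also: plate controls were no enzyme wells and a reference inhibitor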
HTT ATP protect – cytoprotection in Huntington HTT-Q103 PC12 cell model; 0.14% of 230,000 active; PC12 HTT-Q103 induced, cytoprotection, ATP luminescence, 40 h; Potency, µM (titrated, usually from 56.4 µM), inactives show cytoprotection (ATP increase), hits mostly activators; AID 1471; active = well fitted curve in the direction sought with a large enough effect; inconclusive = small, poorly fitted or top-dose-only effect, or another doubt; inactive = no such curve, though single readings can be large; an effect the other way counts as inactive or inconclusive; also: % of control where 0% means no effect; nearly all actives have a fitted effect of over 45% in size
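Compounds added alongside 100 nM tebufenozide, which induces toxic Q103 huntingtin exon 1-GFP in stable PC12 cells; surviving cells quantified by luminescent ATP measurement. Medium: phenol red-free DMEM, 5% equine and 5% calf serum.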
Lamin A splicing – modulators of lamin A splicing. HeLa LMNA splicing GFP/RFP minigene ratio, 48 h. Potency, µM (series often up to 46.1 µM), for inactives: at the highest dose ratio change, negative = inhibition, most hits filed as inhibitors. 0.01% of 200,000 active. AID 1487; active = well fitted inhibition curve with a large enough effect in the signal ratio, with a control signal flat, not every such curve was filed as active; inconclusive = small, poorly fitted or top-dose-only effect, or effect the other way, or a change in a side signal; the % refers to the signal ratio; also: % is scaled to controls: 0 for no effect and ±100 for the full control effect
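S3 HeLa cells stably expressing lamin A-EGFP splicing minigene plus DsRed2, 600 cells/well, 48 h compound exposure at 37C. Laser-scanning cytometry; analysed as GFP (500-530 nm)/RFP (575-640 nm) total intensity ratio; 0.5% DMSO vehicle.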
HPGD inh – inhibitors of human 15-hydroxyprostaglandin dehydrogenase (HPGD). P15428. purified HPGD, NADH fluorescence kinetic, PGE2 substrate. Potency, µM, for the others: top-dose activity change, negative = inhibition, hits mostly inhibitors. 4.3% of 150,000 active; also: % is scaled to controls: 0 for no effect and ±100 for the full control effect
Target sequence (P15428 whole entry, looked up): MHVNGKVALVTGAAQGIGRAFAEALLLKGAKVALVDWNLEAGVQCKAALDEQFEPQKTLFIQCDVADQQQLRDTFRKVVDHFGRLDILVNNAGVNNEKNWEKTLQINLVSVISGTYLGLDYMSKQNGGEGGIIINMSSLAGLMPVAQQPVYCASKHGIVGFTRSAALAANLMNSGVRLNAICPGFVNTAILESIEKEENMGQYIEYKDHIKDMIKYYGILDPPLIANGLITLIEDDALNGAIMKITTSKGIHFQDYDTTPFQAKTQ
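NADH formation kinetics: reaction with 30 uM PGE2 and 1 mM NAD+ (final), 20 nM enzyme, Tris-HCl pH 8 with Tween 20, after 15 min compound preincubation at room temperature. Fluorescence change, last versus first of five reads.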
KDM4E inh – JMJD2E (human) inhibition; JMJD2E catalytic domain, FDH-coupled NADH fluorescence (FDH is formaldehyde dehydrogenase); Potency, µM (top dose mostly 57.1 µM), without a hit: top-dose activity change, negative = inhibition, usual class: inhibitors; 1.6% of 230,000 active; AID 2147;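 also: 0% = wells with enzyme and -100% = buffer wells without enzyme; nearly all actives have a fitted effect of over 50% in size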
HttQ103 aggreg – inhibitors of mutant huntingtin aggregate formation in PC12 cells; PC12 HttQ103-GFP aggregates, Acumen cytometry, 40 h; Potency, µM (top dose mostly 46.1 µM), without a hit: at the highest dose activity change, negative = inhibition, actives largely listed as inhibitors; 1.1% of 220,000 active; AID 1688; active = well fitted curve in the direction sought with a large enough effect; inconclusive = small, poorly fitted or top-dose-only effect, or another doubt; inactive = no such curve, though single readings can be large; an effect the other way counts as inactive or inconclusive; also: % is scaled to controls: 0 for no effect and ±100 for the full control effect; nearly all actives have a fitted effect of over 60% in size
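Multiplexed with ATP-based cell death, this channel scores GFP aggregates in PC12 cells expressing inducible HTTex1-Q103-GFP. Induction used 100 nM tebufenozide; compounds were tested in concentration series.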
Numbers without * were called inactive; u = inconclusive; x = not tested or not shown; [ ] = another dose, or the depositor's remark. Unless noted, calls follow the shape of the dose curve; as a rule, active = well fitted inhibition curve with a large enough effect (not every such curve was filed as active); inconclusive = small, poorly fitted or top-dose-only effect, or another doubt; inactive = no such curve, though single readings can be large or run the other way. Potency is read from the fitted curve at half-maximal effect.

SMILES	ALDH1A1 inh	HTT ATP protect	Lamin A splicing	HPGD inh	KDM4E inh	HttQ103 aggreg
CCc1n[nH]c2c1/C(=N\O)CC(c1ccccc1)C2 (stereo not given)	-8%	-27%	u	4µM*	1%	-11%[9.22 µM]
N#Cc1cn(-c2ccccc2)nc1-c1ccco1	28µM*	10%	-1%	-13%	-27%	-20%
Cc1cc(C(F)(F)F)nn1Cc1ccc(C(=O)NCc2ccco2)o1	18µM*	-31%	15%	u	-27%	0%
O=C(NC(NC(=S)Nc1c(Cl)cccc1Cl)C(Cl)(Cl)Cl)c1cccc([N+](=O)[O-])c1 (stereo not given)	18µM*	x	u	-7%	0%	-30%
Cc1cccc(Cn2c(CNS(=O)(=O)c3ccc4c(c3)CCCC4)nc3cccnc32)c1	x	x	3%[46 µM]	x	x	x
Cc1[nH]c2ccccc2c1C(=O)C(=O)N1CCN(C(=O)c2ccco2)CC1	6.3µM*	x	x	x	u	21%
COc1ccc(C2=Nc3ccccc3OC2)cc1	22µM*	-51%	u	-19%	u	34%
CCOC(=O)c1c(N)sc2c1CCS(=O)(=O)C2	28µM*	-1%	8%	40µM*	1%	1%
COc1ccc(C(=O)NCc2nnc(SCC(=O)Nc3cccc(F)c3)o2)cc1	9.5µM*	-12%	x	x	5%	5%
CC(=O)c1cccc(NC(=O)COC(=O)c2cccs2)c1	14µM*	-3%	u	x	8%	-9%
O=c1c2cc(Cl)ccc2nc(-c2ccccc2)n1O	-1%	-1%[10 µM]	u	x	u	u
COCCCNC(=S)Nc1ccc2c(c1)OCCO2	8%	-6%[10 µM]	-11%	-19%	0%	-11%
O=S(=O)(c1cnc(Cl)c(Cl)c1)N1CCc2ccccc21	x	-15%[10 µM]	x	x	-5%	5%[9.22 µM]
Cc1cccc(Cn2c(=O)n(CC3CCC(C(=O)N4CCOCC4)CC3)c(=O)c3sccc32)c1 (stereo not given)	x	x	-3%[46 µM]	x	x	x
O=C1C2CC=C(Cl)CC2C(=O)N1CCN1CCOCC1 (stereo not given)	-3%	-1%	8%	-1%	1%	3%[9.22 µM]
c1ccc(-c2nc3c([nH]2)CCc2nonc2-3)cc1	4.5µM*	-20%	x	x	u	-22%
Cc1ccc(COc2ccsc2-c2n[nH]c(=S)n2C)cc1	20µM*	-2%	9%	u	u	12%
O=C(CCNc1ccc(Cc2ccncc2)cc1)c1ccc([N+](=O)[O-])cc1	0.11µM*	-27%[1.9 µM]	u	x	-38%	1%[9.22 µM]
COc1ccc(OC2C(O)COC2/C=C/c2ccccc2)cc1 (stereo not given)	4%[13.5 µM]	u	x	x	x	x
O=C(CSc1c2c(nc3ccc(Cl)cc13)CCCC2)N1CCN(C(=O)c2ccco2)CC1	x	20µM*	x	x	x	x
CCOC(=O)CC(=O)CSc1[nH]c(=O)cc(C)c1C#N	-1%	-2%	-2%	14µM*	-16%	16%
CN1C[C@@H]2C[C@H]1CN2c1cc2c(cc1F)c(=O)c(C(=O)O)cn2C1CC1	x	51%	u	x	x	2%
C=CCSc1nnc(-c2cnn(-c3ccccc3)c2-n2cccc2)n1C	-10%	16%	15%	u	4%	-11%
COc1cc(C(=O)NCC2CCCO2)cc(OC)c1OC (stereo not given)	9%	19%[10 µM]	-13%	0%	10%	4%
O=C(C1COc2ccccc2O1)N1CCc2ccccc2C1 (stereo not given)	u	2%[10 µM]	2%	7.1µM*	-2%	-9%
O=C(NCCc1ccccc1)c1ccc(Br)o1	u	-11%	13%	u	-2%	-4%
CN(C)S(=O)(=O)c1cccc(NC(=S)Nc2cc(Cl)cc(Cl)c2)c1	u	10%	-1%	-23%	-8%	-4%[1.84 µM]
CC(C)C(=O)Nc1cccc(C(=O)Nc2nnc(C(C)C)s2)c1	-2%	-15%[10 µM]	-3%	-12%	-20%	16%
